Structures are written as SMILES. This is part of a sample that, as a whole, favours compounds with a hit. Of some 83,000 tested, about 20% had one in any assay.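 96-well plates, one dose, 48 hours. Percent growth reported; active if below 10.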 Values without a mark were called inactive. The source made the active and inactive calls.

Test in all cases: NCI-60 one-dose screen, 48 h (100 = growth as untreated, 0 = no growth, -100 = all killed)
Conditions in all cases: 10 µM unless noted

In test [1] the test system is HCT-15 colon.
Test [2] deals with HT29 colon.
Test [3] concerns SNB-75 CNS.
Test [4] deals with SNB-19 CNS.
Test [5] has as its system U251 CNS.
Test [6] has as its system PC-3 prostate.
Test [7] has as its system SK-MEL-5 melanoma.
The subject of test [8] is UACC-62 melanoma.
Test [9] concerns LOX IMVI melanoma.
Test [10] relates to SK-MEL-28 melanoma.

For `c1ccc2sc(SCCCn3ccnc3)nc2c1`, the growth in test [1] was 98.3%; in test [2], 67%; in [3], 117%; in test [4], 94%; in test [5], 88.2%; in test [6] it was 80.1%. Also, the growth in test [7] is 92.1%; in test [8] it was 87.8%; in test [9], 96.5%; in test [10] it was 109%.
In the case of `Nc1ccc2c(c1)C(=O)NC2=O`, the growth is 98.5% in [1]; 90.7% in [2]; 75.8% in test [3]; 93.5% in test [4]; 96% in test [5]; 121% in [6]. Also, the growth in [7] was 105%; in test [8] it was 89.7%; in test [9] it was 97.8%; in test [10], 99.8%.
Consider `Oc1c(Cl)cc(Cl)cc1CNc1nccnn1`, for which the growth in test [1] is 101%; in [2] it was 105%; in test [3] it was 78.1%; in test [4], 95.8%; in test [5], 102%; in test [6] it was 94.8%. The growth in test [7] is 102%; in test [8], 93.9%; in test [9], 99.4%; in test [10], 106%.
On to `COc1ccc(C(=O)c2sc3nc4c(cc3c2N)CCCC4)cc1OC`, for which the growth in test [1] is 31.2%; in test [2], 19%; in test [3], 49.3%; in test [4], 71.3%; in test [5] it was 39.9%; in test [6] it was 50.8%. Besides, the growth was -11.4% (active) in [7], 36.2% in [8] and 47.3% in test [10].
`O=C(CCN1CCOCC1)Nc1ccc(Cn2nnc3c2C(=O)c2nnn(Cc4ccc(NC(=O)CCN5CCOCC5)cc4)c2C3=O)cc1`: the growth is 93.6% in test [1]; 1.57% (active) in test [2]; -86.7% (active) in test [3]; 27.1% in [4]; -58.7% (active) in [5]; 17.7% in [6]. Besides, the growth is -72.9% (active) in test [7], -17.3% (active) in [8], -21.9% (active) in test [9] and 31.7% in test [10].
Regarding `Clc1ccc(-c2nnc(COc3ccccc3Cl)o2)cc1`, the growth is 81% in [1]; 71% in [2]; 2.45% (active) in [3]; 86.7% in [4]; 60.3% in test [5]; 89.1% in [6]. Besides, the growth in test [7] is 91.4%; in test [8] it was 79.7%; in [9], 81.5%; in [10], 85.1%.
For the compound `Nc1nc2c(c3ncccc13)C(c1cccc(Br)c1)Cc1ncccc1-2` (configuration not stated), the growth in [1] is 17.6%; in [2], 0.652% (active); in test [3] it was 30.1%; in [4] it was 31.6%; in [5] it was 11.3%; in [6], 25.6%. In addition, the growth in test [7] was 31.8%; in test [8] it was 27.4%; in [9] it was 38.9%; in test [10] it was 55.1%.
For `COc1cc(C2CC(=O)Nc3c2c(C)nn3-c2nc3ccccc3[nH]2)cc(OC)c1OC` (configuration not stated), the growth in [1] was 101%; in test [2] it was 109%; in [3] it was 86.9%; in test [4], 93.4%; in [5], 102%; in test [6] it was 75.2%. Besides, the growth in test [7] was 99.7%; in test [8], 97.2%; in test [10], 103%.
For `COc1cc(-c2c3c(nc4c2c(C)nn4-c2ccccc2)-c2ccccc2C(=O)C3=O)cc(OC)c1OC`, the growth is 85.6% in [1]; 44.7% in test [2]; 138% in test [3]; 101% in test [4]; 86.7% in [5]; 53.1% in [6]. Further, the figures for the growth in test [7], in test [8] and in test [10] were 70.5%, 86.7% and 95%, respectively.
For `COc1cc(C2CC(=O)c3c(C)nn(-c4nc5ccccc5[nH]4)c3C2)cc(OC)c1OC` (configuration not stated), the growth in test [1] is 87%; in test [2], 74.2%; in test [3], -24.8% (active); in test [4], 71.8%; in [5] it was 30%; in test [6], 72.2%. For the same compound, the growth is 87.1% in test [7], 90.8% in test [8] and 86.5% in test [10].
Take `CC1(C)CC(=O)C(c2c(-c3ccccc3)[nH]c3[nH]c(=S)[nH]c(=O)c23)=C(O)C1`: the growth in [1] is 112%; in test [2], 106%; in [3] it was 107%; in test [4], 93%; in test [5] it was 105%; in [6], 83%. Further, the growth was 108% in [7], 92.4% in test [8], 111% in [9] and 110% in [10].
As to `CCOC(=O)CC(=O)c1c(C)cc(C)cc1C`, the growth is 98.2% in test [1]; 87.7% in test [2]; 112% in [3]; 96.2% in test [4]; 105% in test [5]; 103% in test [6]. For the same compound, the growth in test [7] was 100%; in [8], 96.9%; in test [9] it was 98.5%; in test [10], 118%.
As for `COc1ccc(CN2C(=O)/C(=C\c3cc(OC)c(OC)c(OC)c3)c3cc(OC)ccc32)cc1`, the growth is -36.6% (active) in test [1]; -25.3% (active) in test [2]; 28.3% in test [3]; 59.8% in [4]; -48% (active) in test [5]; 28.9% in test [6]. The growth in test [7] is 1.57% (active); in [8], -10.4% (active); in [9] it was -71.8% (active); in test [10], -31.8% (active).
With `COc1c(C2CC(=O)Nc3c2cnn3Cc2ccco2)cc2c(c1OC)OCO2` (configuration not stated), the growth in test [1] was 18.5%; in test [2] it was 11.2%; in test [3], 8.9% (active); in [4] it was 50.6%; in test [5] it was 20.4%; in [6] it was 24.6%. Moreover, the growth in test [7] is 3.98% (active); in test [8] it was 35.4%; in [10], 40.7%.
As to `COc1ccc(-c2c(C)noc2-c2ccc(O)cc2O)cc1`, the growth was 68.8% in [1]; 102% in test [2]; 90.9% in test [3]; 104% in [4]; 93.8% in test [5]; 71.8% in [6]. Moreover, the growth is 80.4% in [7], 90.7% in test [8] and 105% in [10].
Turning to `Oc1ccc2c(=S)cc(-c3ccc(Br)cc3)oc2c1O`, the growth was 8.03% (active) in [1]; 63.9% in test [2]; 71.4% in test [3]; 6.8% (active) in test [4]; -7.83% (active) in test [5]; -2.05% (active) in test [6]. Besides, the growth in [7] was 10.9%; in [8], 8.09% (active); in test [9], 1.22% (active); in test [10], 51.4%.
For the compound `O=C(O)c1c([N+](=O)[O-])cnc2ccccc12`, the growth in test [1] was 109%; in [2], 107%; in test [3] it was 88.4%; in [4] it was 91%; in test [5], 106%; in [6], 104%. For the same compound, the growth is 97.4% in test [7], 99.4% in test [8], 97.6% in [9] and 125% in [10].
Consider `O=C(C[C@@H](C(=O)NCc1cccc(C(F)(F)F)c1)N1C(=O)[C@@H](N2C(=O)OC[C@@H]2c2ccccc2)[C@H]1/C=C/c1ccccc1)NC1CCN(Cc2ccccc2)CC1`, for which the growth was 61.1% in test [1]; 2.51% (active) in test [2]; 71.7% in test [3]; 84.6% in [4]; 70.9% in test [5]; 54.4% in [6]. Also, the growth in test [7] is 43.1%; in test [8] it was 73.3%; in test [9] it was 23.9%; in test [10], 81.5%.
Consider `C/C(=C(/c1ccc(O)cc1)c1ccc(OCCN2CCCC2)cc1)c1ccccc1`, for which the growth was 34.6% in [1]; -10.7% (active) in test [2]; 46.1% in test [3]; 73.5% in test [4]; 35.1% in [5]; 48.1% in [6]. Moreover, the growth in test [7] is -65.8% (active); in [8], -29.3% (active); in test [9] it was -50.2% (active); in test [10], -40.8% (active).
Consider `COc1cc(C2CC(=O)Nc3c2cnn3Cc2ccco2)cc2c1OCCO2` (configuration not stated), for which the growth in [1] is 64.9%; in test [2] it was 88.8%; in test [3], 77.5%; in test [4] it was 97.9%; in [5], 84.6%; in test [6] it was 97.6%. Also, the growth was 75.5% in test [7], 75.8% in [8] and 75.7% in [10].
Consider `COc1cc(-c2c3sc(=O)[nH]c3nc3c2c(=O)[nH]n3C(C)C)cc2c1OCO2`, for which the growth in test [1] is 101%; in test [2], 103%; in [3] it was 85.2%; in test [4], 107%; in [5] it was 103%; in test [6], 117%. Also, the growth is 96.9% in [7], 105% in test [8] and 99.2% in test [10].
With `COc1ccc(C(=O)c2sc3nc(-c4ccccc4OC)ccc3c2N)cc1OC`, the growth in test [1] was 58.5%; in test [2], 56.2%; in [3] it was 73.2%; in [4], 78.2%; in [5] it was 63.2%; in [6], 30.9%. Also, the growth in test [7] is 8.53% (active); in test [8], 67.8%; in test [10] it was 88.8%.
On to `C=C1CCC2C3(C)COC(c4ccccc4Br)OC3CCC2(C)C1C/C=C1/C(=O)OCC1OC(C)=O` (configuration not stated), for which the growth in test [1] is -36.2% (active); in test [2], -46.2% (active); in test [3], -25.3% (active); in [4], 102%; in test [5], -95.9% (active); in test [6] it was -17.1% (active). The growth in test [7] is -57.1% (active); in test [8], -18.4% (active); in test [9], -92% (active); in test [10], -52.9% (active).
Turning to `COc1ccc(C2CC(=O)Nc3c2c(C)nn3-c2nc3ccccc3[nH]2)cc1` (configuration not stated), the growth in test [1] is 99.6%; in [2] it was 103%; in test [3], 103%; in test [4] it was 113%; in test [5], 103%; in [6], 38.7%. In addition, the figures for the growth in test [7], in [8] and in [10] were 95.5%, 104% and 105%, respectively.
`CN(C)CCCC(=O)Nc1ccc(Cn2nnc3c2C(=O)c2nnn(Cc4ccc(NC(=O)CCCN(C)C)cc4)c2C3=O)cc1`: the growth in [1] was 94.5%; in test [2], 10.5%; in test [3] it was -94.9% (active); in test [4], 82.7%; in test [5], 90.2%; in [6], 88.1%. Moreover, the growth in test [7] is 50.3%; in [8], 75.7%; in test [10], 56.5%.
As for `COc1cc(-c2cnc3nonc3n2)c(OC)c2c1OCO2`, the growth in test [1] is 87.5%; in test [2], 104%; in test [3] it was 95.7%; in test [4], 108%; in test [5], 93.5%; in test [6] it was 76.2%. Besides, the growth in [7] is 96.2%; in test [8] it was 106%; in [10], 111%.
As for `COc1cc2nc3cc([N+](=O)[O-])ccc3c(NCCCNCC(C)(C)O)c2cc1OC`, the growth in [1] is 21.9%; in [2], -52.4% (active); in [3], -96% (active); in test [4], -26.1% (active); in test [5], -68.9% (active); in [6] it was -61.8% (active). Also, the values for the growth in test [7], in [8] and in test [10] were -94.5% (active), -76.1% (active) and -64% (active), respectively.
As for `Cc1ccc(S(=O)(=O)n2cc(-c3csc(-c4cn(C)c5ncccc45)n3)c3ccccc32)cc1`, the growth is 35.8% in test [1]; 19.3% in test [2]; 45.8% in test [3]; 85% in test [4]; 51.9% in [5]; 44.8% in test [6]. In addition, the growth is 39.4% in [7], 58.1% in test [8], 51.2% in test [9] and 58.8% in [10].

The values above are taken from PubChem BioAssay (NCI).
